hERG WT inh – KCNH2 (human, wildtype) channel inhibition | activity change, % at 1.84 µM | Q12809 | 0.37% of 340,000 active | AID 720551 | U2OS, BacMam KCNH2, thallium flux FluxOr; active compounds read low;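 active means maximum activity change below -70%; inconclusive means maximum activity change between -70% and -50%; inactive means maximum activity change above -50%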
Target sequence (Q12809 whole entry, looked up): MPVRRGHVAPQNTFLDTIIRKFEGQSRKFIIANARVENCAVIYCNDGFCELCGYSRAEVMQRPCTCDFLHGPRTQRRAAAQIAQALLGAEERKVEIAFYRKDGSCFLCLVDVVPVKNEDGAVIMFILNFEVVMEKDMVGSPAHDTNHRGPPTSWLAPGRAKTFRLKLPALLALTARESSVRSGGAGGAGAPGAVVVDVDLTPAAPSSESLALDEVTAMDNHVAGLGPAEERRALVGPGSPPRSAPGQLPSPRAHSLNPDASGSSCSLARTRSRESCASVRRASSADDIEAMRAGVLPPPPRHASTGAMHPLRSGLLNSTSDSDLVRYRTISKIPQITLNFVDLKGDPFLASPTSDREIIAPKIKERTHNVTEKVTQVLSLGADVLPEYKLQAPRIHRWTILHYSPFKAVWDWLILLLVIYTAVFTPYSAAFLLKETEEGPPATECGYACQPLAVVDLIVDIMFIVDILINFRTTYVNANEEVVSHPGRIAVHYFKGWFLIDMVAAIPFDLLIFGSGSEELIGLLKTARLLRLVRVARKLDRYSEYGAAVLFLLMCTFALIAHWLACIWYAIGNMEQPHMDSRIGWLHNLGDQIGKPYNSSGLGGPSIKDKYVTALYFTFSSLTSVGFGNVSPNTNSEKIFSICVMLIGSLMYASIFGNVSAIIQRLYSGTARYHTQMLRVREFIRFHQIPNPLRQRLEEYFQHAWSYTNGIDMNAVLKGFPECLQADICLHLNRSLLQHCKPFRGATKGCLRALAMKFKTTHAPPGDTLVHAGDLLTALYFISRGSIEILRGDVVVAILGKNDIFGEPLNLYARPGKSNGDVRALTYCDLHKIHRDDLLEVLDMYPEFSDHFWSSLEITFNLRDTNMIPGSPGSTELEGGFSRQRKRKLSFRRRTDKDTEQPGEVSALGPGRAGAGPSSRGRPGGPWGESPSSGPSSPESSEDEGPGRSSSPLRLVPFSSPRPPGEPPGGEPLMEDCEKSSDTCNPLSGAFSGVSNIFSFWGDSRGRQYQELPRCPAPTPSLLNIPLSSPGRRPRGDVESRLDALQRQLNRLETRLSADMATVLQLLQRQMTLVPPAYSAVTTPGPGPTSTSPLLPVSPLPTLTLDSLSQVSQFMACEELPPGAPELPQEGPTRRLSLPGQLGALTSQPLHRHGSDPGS
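U2OS cells were transduced with wild-type KCNH2 virus (2.03 x 10^8 / mL) for 4 h at room temperature, then cultured overnight at 37 C. Thallium flux was read with FluxOr dye. Rate constants were normalized to DMSO controls.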
KCNH2 3.1 inh – inhibitors of human KCNH2 3.1 potassium channel isoform; 0.95% of 340,000 active; U2OS KCNH2 3.1, thallium flux FluxOr; active compounds read low; activity change, % (tested at about 1.8 µM); AID 720553;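 active means maximum activity change below -70%; inconclusive means maximum activity change from -70% to -50%; inactive means maximum activity change above -50%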;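 further: thallium influx rate constant from kinetic fluorescence after stimulation buffer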
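Thallium flux read-out: FluxOr dye with Red40 quencher in HBSS/HEPES, 45 min at RT. Rate constants from kinetic reads were normalized to positive and negative DMSO controls. Cells: U2OS virally expressing the 3.1 isoform.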
KinaseGlo FLuc – counter-screen: inhibitors of Kinase-Glo firefly luciferase. Kinase-Glo luciferase, ATP luminescence, 8 min. Potency, µM (highest dose often 38.3 µM), for the others: at the top dose activity change, negative = inhibition, usual class: inhibitors. 0.28% of 200,000 active. Q27757. AID 1379; active means well fitted inhibition curve with a large enough effect; inconclusive means small, poorly fitted or top-dose-only effect; further: potency means the concentration at half of the fitted maximal effect; nearly all actives have a fitted effect of over 60% in size
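Kinase-Glo luciferase light output from ATP and luciferin was measured with 10 uM ATP, within the enzyme's linear range. Buffer: 50 mM imidazole pH 7.2, 50 mM KCl, 7 mM MgCl2, 0.01% Tween 20, 0.05% BSA; luminescence read after 8 min at ambient temperature.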
The depositor's hits bear a star; ? = inconclusive; nt = no result given; + = active, no number; [ ] = dose if it differs, or a comment. Shown are actives, neighbours in structure and some others; about 1.2% of the full set was active somewhere. On the % scale 0 is the no-effect control and ±100 the full control effect.

SMILES	hERG WT inh	KCNH2 3.1 inh	KinaseGlo FLuc
COc1ccc(-c2cc(CCC(=O)N3CCN(c4cc(C)ccc4C)CC3)[nH]n2)cc1	19.2	-47.4	nt
COc1ccc(C(=O)NC2CCN(CC(=O)NCc3ccccc3)CC2)cc1	12.8	12.8	nt
OC(COc1ccccc1)CN1CCCC1 (configuration not stated)	2.9	25.0	1.1%
CC12CCC(C(=O)N(c3nccs3)C1=O)C2(C)C (configuration not stated)	-4.3	6.4	nt
O=C(Oc1ccc(OC(=O)N2CCOCC2)cc1)c1ccccc1	-152.3*	-20.1	-14.7%
COC(=O)CSc1nc(-c2ccc(C)cc2)c2c(c1C#N)CCCC2	2.1	-72.6*	-4.3%
Nc1ncnc2c1nc(Sc1ccc(Cl)cc1)n2[C@H]1O[C@@H]2COP(=O)(O)O[C@H]2[C@@H]1O	nt	nt	-0.8%
Nc1ncnc2c1ncn2[C@@H]1O[C@H](COP(=O)(O)O)[C@@H](O)[C@@H]1O	nt	nt	3.98µM*
O=C(/C=C/c1c(C(=O)O)[nH]c2cc(Cl)cc(Cl)c12)Nc1ccccc1	nt	nt	0.6%
FC(F)(F)Oc1ccc(Nc2nc3ccccc3o2)cc1	-10.9	-3.2	-5.4%
COc1ccc(C(OCC(O)CNCCc2ccccc2)c2ccc(OC)cc2)cc1 (configuration not stated)	26.0	-19.1	nt
CCO[C@H]1OC(C(=O)N2CCN(Cc3ccc4c(c3)OCO4)CC2)=C[C@@H](C2CC2)[C@@H]1CCCO	-7.5	0.0	nt
Nc1c(Cl)cc(-c2cn(CCC(=O)O)c(-c3ccc(Cl)nc3)n2)cc1Cl	-11.2	7.9	nt
Cc1ccc(C)c(NC(=O)CCN2CCC(C)CC2)c1	12.6	-1.7	nt
O=C(O)/C=C/c1cccnc1	-11.8	-21.5	nt
COc1ccc(-c2cc(C(=O)NCCc3ccc(S(N)(=O)=O)cc3)c3ccccc3n2)cc1	8.2	-77.7*	-14.7%
CSC(=O)NC(=O)NC(=O)c1ccc([N+](=O)[O-])cc1	-5.1	16.4	nt
COc1ccc2cnoc(=O)c2c1OC	nt	nt	-0.8%
CCCC(CC)Sc1nc2c([nH]1)c(=S)n(C)c(=O)n2C (configuration not stated)	-92.4*	-14.0	nt
CCC(C)c1ccccc1N=Cc1ccc2c(c1)OCO2 (configuration not stated)	-7.4	10.8	nt
Nc1ncnc2c1ncn2C1OC(COP(=O)(O)O)C(O)C1O (configuration not stated)	-3.9	1.6	2µM*
CC(=O)N1CC(C)Oc2ccc(S(=O)(=O)Nc3ccc(Cl)cn3)cc21 (configuration not stated)	-1.6	16.5	nt
O=C(Nc1cccc(S(=O)(=O)N2CCOCC2)c1)C1CCCC1	39.3	13.0	nt
Cc1noc(C)c1C(c1ccccc1)S(=O)(=O)c1ccccc1 (configuration not stated)	-140.2*	-18.0	1.2%
CC(C)[C@@H](C(=O)NCc1ccco1)N1C(=O)N2CCc3c([nH]c4ccccc34)[C@@]2(C)C1=O	2.4	1.2	nt
SMILES	hERG WT inh	KCNH2 3.1 inh	KinaseGlo FLuc
N=C1C(c2ccccc2)=C(O)CN1c1cccc(S(=O)(=O)N2CCCCC2)c1	-225.3*	6.1	nt
Cc1c(CCC(=O)NCCCCCC(=O)O)c(=O)oc2c(C)c3oc4c(c3cc12)CCCC4	-5.0	?	nt
O=C(NC1CCCCC1NC(=O)c1cccs1)c1cccs1 (configuration not stated)	-3.3	8.1	3.4%
Cc1cc(C)nc(NC2=NCC(=O)N2c2ccc(F)c(Cl)c2)n1	-5.9	0.0	-0.3%
CS(=O)(=O)c1ccc(Cl)c(NC(=O)CN2CCN(S(=O)(=O)/C=C/c3ccccc3)CC2)c1	25.8	-84.4*	nt
CC1CC(C)CN(C(=O)CCC(=O)Nc2nnc(C(C)C)s2)C1 (configuration not stated)	1.4	-15.7	nt
COc1cc(/C=C/C(=O)OCC(=O)NC2CCS(=O)(=O)C2)ccc1O (configuration not stated)	0.2	-11.8	-0.6%
N#CCCCC1(CCCC#N)OCCO1	-11.7	3.0	nt
CCCCC(C)Sc1nc2c([nH]1)c(=S)n(C)c(=O)n2C (configuration not stated)	-144.4*	?	nt
O=[N+]([O-])c1ccc(NN=C2c3ccccc3Cc3ccccc32)c([N+](=O)[O-])c1	nt	nt	-0.6%[7.66 µM]
Cn1c(=O)c2ncn(CC(=O)N=Nc3c(O)[nH]c4ccccc34)c2n(C)c1=O	nt	nt	-2.0%
OC(COC(c1ccc(Cl)cc1)c1ccc(Cl)cc1)CN1CCN(c2ccccn2)CC1 (configuration not stated)	+	-98.8*	4.9%
CCOc1cc(N2CCOCC2)c(OCC)cc1NC(C)C(=O)N1CCC(C)CC1 (configuration not stated)	10.1	-4.9	nt
Cc1c(CCC(=O)NCCCn2ccnc2)c(=O)oc2c(C)c3oc4c(c3cc12)CCCC4	-150.1*	-159.1*	nt
CC1(C)CCC(=O)N2CC[C@H]3C[C@H](OC(=O)Nc4ccc5c(c4)OCO5)C[C@@H]1[C@H]32	-9.9	-135.4*	nt
Cc1ccccc1C1C(C#N)=C(N)N(N(C)C)C2=C1C(=O)CC(C)(C)C2 (configuration not stated)	-2.0	-3.0	nt
O=C1/C(=C\c2ccccc2)CN(C(=O)CCN2CCCCC2)C/C1=C/c1ccccc1	-16.7	-75.4*	nt
COc1ccc(C(=O)CC(=O)c2ccc(C(C)(C)C)cc2)cc1	4.6	-7.7	-9.2%
Cc1ccc2oc(C(=O)NCC3CCOCC3)c(C)c2c1	-6.2	19.3	nt
CCOC(=O)N1CCC(=NNc2ncc(C(F)(F)F)cc2Cl)CC1	-4.1	6.1	-1.4%
O=C(NCCCNC(=O)c1ccccc1Br)c1ccccc1Br	-3.5	-8.7	nt
Cc1ccc(S(=O)(=O)N2CCC(C(=O)OCC(=O)N(CC(C)C)C3CCS(=O)(=O)C3)CC2)cc1C (configuration not stated)	7.1	nt	nt
CCCN(C(=O)Cc1coc2cc(OC)ccc12)C1CCS(=O)(=O)C1 (configuration not stated)	-8.7	-14.0	nt
CCCCOc1ccc(C(=O)NCC(=O)NCC(c2ccc(F)cc2)N2CCOCC2)cc1 (configuration not stated)	1.5	-5.2	nt
Cc1ccc(S(=O)(=O)C(c2ccccc2)c2c(C)noc2C)cc1 (configuration not stated)	15.8	-5.7	1.9%
SMILES	hERG WT inh	KCNH2 3.1 inh	KinaseGlo FLuc
CCN(Cc1ccccc1)C(=O)CN1C(=O)NC(CC)(c2ccc(F)cc2)C1=O (configuration not stated)	-83.0*	-2.9	nt
O=C(C1CCCCCC1)N1CC[C@@H](N2CCC(O)CC2)[C@H](O)C1	3.6	4.4	nt
Cc1noc(C)c1C(=O)OCC(=O)NCCc1ccccc1	-24.2	14.8	nt
OC(CNCc1ccco1)Cn1c2ccc(Br)cc2c2cc(Br)ccc21 (configuration not stated)	-97.9*	-100.2*	-0.2%
O=C(O)c1cccc(NS(=O)(=O)c2ccc(Oc3ccc(S(=O)(=O)Nc4cccc(C(=O)O)c4)cc3)cc2)c1	-144.2*	1.3	nt
CSc1nnnn1CCn1nnnc1SC	-243.2*	-8.7	-6.4%
COc1cccc(C2=CC(=O)CC(C)(C)C2=O)c1	-11.0	33.8	nt
c1ccc2c(c1)NCC1CCCN21 (configuration not stated)	-4.5	2.5	nt
